Results published in PubChem BioAssay (NCI).
This is part of a sample that, as a whole, favours compounds with a hit. Of some 83,000 tested, about 20% had one in any assay.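 48-hour exposure, single concentration, 96-well plates; percent growth endpoint where 0 means no net growth. Active: below 10.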 Active and inactive are the calls of the source.

System: HL-60(TB) leukemia
Experiment: NCI-60 one-dose screen, 48 h (100 = growth as untreated, 0 = no growth, -100 = all killed)
Conditions: 10 µM unless noted

SMILES | growth
CCCCc1n(Cc2ccc3ccccc3c2)cc[n+]1Cc1ccc2ccccc2c1 | -52.6% (active)
Cc1nc(Nc2cccc(NC(=O)Nc3ccc(Cl)cc3)c2)c2ccccc2n1 | 78.6% (inactive)
O=COCCCc1ccccc1 | 106% (inactive)
COc1ccc(C2CC(c3cccc(Nc4ccncc4)c3)=NN2c2cc(Cl)cc(Cl)c2)cc1 (centres undefined) | 4.35% (active)
COC(=O)[C@H](C)NC(=O)[C@@H](OC)[C@@H]1Cc2cc3cc(OC4CC(OC5CC(O)C(O)C(C)O5)C(O)C(C)O4)c(C)c(O)c3c(O)c2C(=O)[C@H]1OC1CC(OC2CC(OC3CC(C)(O)C(O)C(C)O3)C(O)C(C)O2)C(O)C(C)O1 (some centres undefined) | 20.8% (inactive)
Fc1cc(-c2nnc3sc(-c4ccc(Cl)cc4Cl)nn23)c(Cl)cc1Cl | 161% (inactive)
COc1ccc2oc(=O)cc(-c3c(C#N)c(N)n4nc(N)c(C#N)c4c3C#N)c2c1 | 96.4% (inactive)
Oc1ccccc1/C=N/N1CCCCCC1 | 86.7% (inactive)
O=c1c2cc(F)ccc2sc2c(N3CCNCC3)nc3ccc(F)cc3c12 | 3.71% (active)
Cc1nc2sc(C(=O)Nc3cccc4ncccc34)c(N)c2cc1C(C)O (centres undefined) | 33% (inactive)
COc1cc(CN(c2ccc(C)cc2)C2OC(=O)c3ccccc32)cc(OC)c1OC (centres undefined) | -30.4% (active)
COc1ccc(C(=O)c2cc(OC)c(C)c(OC)c2)cc1OC(=O)CCl | -28.5% (active)
CN(C1c2ccccc2Oc2ccccc21)S(=O)(=O)c1cc(Cl)ccc1Cl | 15.7% (inactive)
CCOC(=O)c1csc(NC(=O)COc2cccc(/C=C3\CSc4ccccc4C3=O)c2)n1 | -77.5% (active)
